# Hit rate of the full screen: of about 300,000 compounds, about 22,000 (7.3%) were called active. About 2% were inconclusive and are not listed. Rule as the data show it: active = activity score below about -60%; inconclusive = mostly about -28% to -61%; inactive = positive scores. The sample as a whole holds a higher share of actives than the screen did.
# Experiment: Activators working through SNCA 5'UTR binding (MLPCN) (AID 1814)
# Conditions: alpha-synuclein 5'UTR reporter, activators screen; active compounds read low; tested at 7.5 µM
row,Structure (SMILES),activity score
1,Cc1nnc(N/N=C/c2ccccn2)[nH]c1=O,117% (inactive)
2,Cc1ccccc1-n1c(C)cc(/C=C2\NC(=O)NC2=O)c1C,-131% (active)
3,Cn1c(=NC(=O)C2CC2)sc2cc(F)cc(F)c21,-88% (active)
4,COc1cc2ccccc2cc1C(=O)Nc1ccncc1,-70.2% (active)
5,Nc1ccc(-c2nnc(-c3ccc(-c4ccccc4)cc3)o2)cc1,-217% (active)
6,Cc1cc(C(=O)N/N=C\C(Br)=C\c2ccccc2)c(C)o1,-124% (active)
7,NC(=O)Nc1ccccc1C(=O)NCCc1ccccc1,-90.2% (active)
8,COc1ccc(C(=O)Nc2sc(C)c(C)c2CN2CCOCC2)cc1,-83.7% (active)
9,COc1ccc(C2=NN(C(C)=O)C(c3ccccc3)C2)cc1 (centres undefined),-63.9% (active)
10,Cc1ccc(N/N=C2\COC(C)(C)CC2=O)cc1,-141% (active)
11,CCSc1nsc(NC(=O)Nc2cccc(C(C)=O)c2)n1,-111% (active)
12,Cc1cccc(CS(=O)(=O)c2ncc(Cl)c(C(=O)Nc3ccc(F)cc3)n2)c1,59.7% (inactive)
13,COc1ccc(-c2nnc(SC(C)C#N)o2)cc1 (centres undefined),-98.3% (active)
14,O=C(/C=C/c1ccc(Cl)cc1)Nc1ccc(Br)cn1,-62.5% (active)
15,CCCCCn1c(=O)c(C(=O)OCC)c(Cl)c2ccccc21,92.6% (inactive)
16,CCOc1cc2[nH]c(=S)n(Cc3ccc(C(=O)N4CCN(C)CC4)cc3)c(=O)c2cc1OCC,86.1% (inactive)
17,COc1ccc(C2=NOC(COC(=O)c3ccc4ccccc4n3)C2)cc1 (centres undefined),-68.4% (active)
18,CCOc1ccc(NC(=O)Nc2cc(C)ccc2OC)cc1,-78.4% (active)
19,CC(/C=N/NC(=O)c1cc(-c2ccc3ccccc3c2)n[nH]1)=C\c1ccco1,-220% (active)
20,Oc1oc(-c2ccccc2Br)nc1/C=N/c1ccccn1,-124% (active)
21,COc1cccc(OCC(=O)Nc2ccccc2C(N)=O)c1,-126% (active)
22,FC(F)(F)c1ccnc(Oc2ccc(C3=NCCS3)cc2)c1,-169% (active)
23,CN(C)S(=O)(=O)N1CCC(Oc2cccc(C(=O)NCCCC3CCCC3)c2)CC1,-70.6% (active)
24,Cc1ccc(OC(=O)c2c(C)nn(-c3ccccc3)c2C)cc1,-131% (active)

# From PubChem BioAssay AID1814 (Broad Institute, 2009)
